Results reported in PubChem BioAssay.
For some assays here: Measured potencies and affinities stand elsewhere. Activity calls are given as the source filed them. Unless noted, no rule for the calls is given here.

Experiments:
[1] = antimalarial activity against Dd2 strain (AID 2302;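 active = growth inhibition above 50% at the single 2 µM test dose, taken to imply half-maximal potency below 2 µM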;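 also: 0% = DMSO untreated growth and 100% = chloroquine plus artemisinin killed control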); conditions: P. falciparum Dd2 in RBCs, LDH growth readout, 72 h; at 2 µM; hits give high values
[2] = human hepatoma cell viability loss – ATP luminescence, cytotoxicity control for P. falciparum antimalarial project, primary screen (AID 2303;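 active = inhibition above 50%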;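 also: 0% = DMSO wells and 100% = digitonin-killed cells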); conditions: HepG2 viability, 24-48 h, at 10 µM, hits give high values
[3] = biological target: L-lactate dehydrogenase (Plasmodium falciparum (isolate CDC / Honduras)) (UniProt Q27743); assay: PfLDH activity inhibition – cell lysate, 3D7 strain, counter-screen for P. falciparum growth inhibition project (AID 2304);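 also: 0% = vehicle and 100% = reference inhibitor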; conditions: P. falciparum 3D7 crude extract, LDH APAD/NBT absorbance; at 2 µM; hits give high values
[4] = inhibition of 3D7 malaria parasite growth – strain 3D7 (AID 2306);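 also: 0% = DMSO wells and 100% = chloroquine plus artemisinin control wells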; conditions: P. falciparum 3D7 erythrocytic growth, LDH absorbance, 72 h; at 2 µM; hits give high values
[5] = biological target: Calcium-dependent protein kinase 1 (Plasmodium falciparum (isolate 3D7)) (UniProt P62344); assay: PfCDPK1 kinase inhibitors, biochemical, TCAMS library (AID 1159585; cut-off not given, nearly all actives have IC50 up to about 0.98 µM;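 also: inhibitors leave more ATP so luminescence rises with inhibition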); conditions: recombinant PfCDPK1, Kinase-Glo ATP depletion luminescence
[6] = biological target: Plasmodium falciparum protein kinase 6 (PK6, PF3D7_1337100) (UniProt Q8IDW1); assay: PfPK6 kinase inhibitors, biochemical, TCAMS library (AID 1159586); conditions: recombinant PfPK6, Kinase-Glo ATP depletion luminescence
[7] = biological target: Protein kinase 7 (PK7), Plasmodium falciparum 3D7 (PF3D7_0213400) (UniProt Q7YTF7); assay: inhibition of Plasmodium PK7 catalytic activity – biochemical, TCAMS antimalarial set, Kinase-Glo luminescence (AID 1159587); conditions: recombinant PfPK7, Kinase-Glo ATP depletion luminescence
[8] = biological target: Calcium-dependent protein kinase 4 (Plasmodium falciparum (isolate 3D7)) (UniProt Q8IBS5); assay: PfCDPK4 kinase inhibitors, biochemical, TCAMS library (AID 1159588; cut-off not given, nearly all actives have IC50 up to about 0.91 µM); conditions: recombinant PfCDPK4, Kinase-Glo ATP depletion luminescence
Chain of Calcium-dependent protein kinase 4 (Plasmodium falciparum (isolate 3D7)) (Q8IBS5 whole entry, looked up): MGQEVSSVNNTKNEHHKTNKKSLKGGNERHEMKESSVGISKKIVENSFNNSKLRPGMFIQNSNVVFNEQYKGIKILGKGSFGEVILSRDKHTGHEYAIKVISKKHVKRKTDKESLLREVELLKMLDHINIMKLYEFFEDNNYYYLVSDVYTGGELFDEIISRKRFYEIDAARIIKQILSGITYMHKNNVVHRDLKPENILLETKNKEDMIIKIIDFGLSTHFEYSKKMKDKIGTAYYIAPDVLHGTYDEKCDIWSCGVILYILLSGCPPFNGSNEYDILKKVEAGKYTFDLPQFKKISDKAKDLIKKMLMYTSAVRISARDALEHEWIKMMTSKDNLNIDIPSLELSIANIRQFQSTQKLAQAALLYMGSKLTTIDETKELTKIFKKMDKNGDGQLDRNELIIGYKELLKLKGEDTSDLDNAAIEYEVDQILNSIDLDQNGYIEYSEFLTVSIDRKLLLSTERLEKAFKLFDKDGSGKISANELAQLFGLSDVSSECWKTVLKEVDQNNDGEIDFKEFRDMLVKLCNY

Chain of L-lactate dehydrogenase (Plasmodium falciparum (isolate CDC / Honduras)) (Q27743 whole entry, looked up): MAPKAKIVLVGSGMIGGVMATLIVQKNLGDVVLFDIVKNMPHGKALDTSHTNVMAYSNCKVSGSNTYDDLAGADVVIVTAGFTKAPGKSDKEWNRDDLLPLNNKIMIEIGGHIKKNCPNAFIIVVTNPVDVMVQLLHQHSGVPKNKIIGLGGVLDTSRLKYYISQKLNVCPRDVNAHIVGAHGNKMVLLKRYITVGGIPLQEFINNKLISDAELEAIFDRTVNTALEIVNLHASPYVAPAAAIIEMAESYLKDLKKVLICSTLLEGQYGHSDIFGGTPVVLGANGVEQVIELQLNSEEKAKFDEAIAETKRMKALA
Chain of Calcium-dependent protein kinase 1 (Plasmodium falciparum (isolate 3D7)) (P62344 whole entry, looked up): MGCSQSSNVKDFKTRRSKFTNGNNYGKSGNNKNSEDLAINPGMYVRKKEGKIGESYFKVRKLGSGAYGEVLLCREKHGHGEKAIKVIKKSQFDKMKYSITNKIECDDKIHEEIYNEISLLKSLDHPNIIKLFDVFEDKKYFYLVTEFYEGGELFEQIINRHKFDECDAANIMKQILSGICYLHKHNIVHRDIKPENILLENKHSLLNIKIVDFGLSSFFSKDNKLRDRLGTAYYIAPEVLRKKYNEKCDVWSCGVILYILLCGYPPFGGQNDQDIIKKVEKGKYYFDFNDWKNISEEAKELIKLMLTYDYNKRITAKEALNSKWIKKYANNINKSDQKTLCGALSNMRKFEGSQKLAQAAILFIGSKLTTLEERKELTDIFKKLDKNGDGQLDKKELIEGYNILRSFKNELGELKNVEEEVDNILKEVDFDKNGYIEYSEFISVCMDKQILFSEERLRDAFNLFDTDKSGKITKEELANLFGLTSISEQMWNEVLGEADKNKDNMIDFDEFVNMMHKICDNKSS
Chain of Plasmodium falciparum protein kinase 6 (PK6, PF3D7_1337100) (Q8IDW1 1-305): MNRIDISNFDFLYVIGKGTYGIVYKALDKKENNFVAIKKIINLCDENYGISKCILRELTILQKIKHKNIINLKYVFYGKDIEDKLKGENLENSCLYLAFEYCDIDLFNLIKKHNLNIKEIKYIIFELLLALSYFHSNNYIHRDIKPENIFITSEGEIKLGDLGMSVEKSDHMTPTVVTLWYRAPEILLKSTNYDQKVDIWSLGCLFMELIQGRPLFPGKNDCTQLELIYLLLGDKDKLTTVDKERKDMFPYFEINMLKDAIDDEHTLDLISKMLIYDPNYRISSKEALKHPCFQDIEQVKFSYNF
Chain of Protein kinase 7 (PK7), Plasmodium falciparum 3D7 (PF3D7_0213400) (Q7YTF7 1-343): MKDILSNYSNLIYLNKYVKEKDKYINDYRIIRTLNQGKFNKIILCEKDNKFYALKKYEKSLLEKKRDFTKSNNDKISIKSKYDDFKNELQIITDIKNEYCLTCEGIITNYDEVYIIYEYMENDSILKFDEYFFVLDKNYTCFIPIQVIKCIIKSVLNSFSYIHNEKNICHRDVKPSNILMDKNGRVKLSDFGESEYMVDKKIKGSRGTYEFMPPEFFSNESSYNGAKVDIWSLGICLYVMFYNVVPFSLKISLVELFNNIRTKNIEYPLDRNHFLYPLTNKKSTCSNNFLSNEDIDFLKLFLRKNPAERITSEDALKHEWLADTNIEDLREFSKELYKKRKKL

COc1cc(C(=O)NCCCN2CCN(c3cccc(Cl)c3)CC2)ccc1-c1cc2cc(Cl)c(Cl)cc2[nH]1
inactive: inhibition [2] 35% | inhibition [3] 0% | outcome [5] | outcome [6] | outcome [7] | outcome [8]
active: growth inhibition [1] 86% | growth inhibition [4] 100%

COc1ccc(CNCc2cccc(-c3cccc(-c4nc5ccccc5[nH]4)c3)c2)cc1
active: growth inhibition [1] 50% | growth inhibition [4] 102%
inactive: inhibition [2] 24% | inhibition [3] 1% | outcome [5] | outcome [6] | outcome [7] | outcome [8]

COc1cccc2cc(C(=O)N[C@@H](CC(C)C)C(=O)N[C@H](/C=N/NC(=O)Cc3cccnc3)CCc3ccccc3)oc12
inactive: inhibition [2] 6% | inhibition [3] 2% | outcome [5] | outcome [6] | outcome [7] | outcome [8]
active: growth inhibition [1] 54% | growth inhibition [4] 82%

Cc1[nH]c(C)c(-c2ccc(-c3ccc(F)cc3)cc2)c(=O)c1Br
active: growth inhibition [1] 52% | growth inhibition [4] 94%
inactive: inhibition [2] 12% | inhibition [3] 2% | outcome [5] | outcome [6] | outcome [7] | outcome [8]

CN1CCC(NCc2cccc(-c3ccc(S(=O)(=O)NCCc4ccccn4)c(F)c3)c2)CC1
inactive: growth inhibition [1] 26% | inhibition [2] 11% | inhibition [3] 7% | outcome [5] | outcome [6] | outcome [7] | outcome [8]
active: growth inhibition [4] 98%

O=C(Nc1ccc(-c2cccc(-c3nc4ccc(C(F)(F)F)cc4[nH]3)c2)cc1)Nc1ccc(F)c(F)c1F
active: growth inhibition [1] 85% | inhibition [2] 58% | growth inhibition [4] 99%
inactive: inhibition [3] 1% | outcome [5] | outcome [6] | outcome [7] | outcome [8]

Cn1nc(C(F)(F)F)cc1-c1ccc(C(=O)Nc2ccc3c(c2)CNCC3(C)C)s1
inactive: growth inhibition [1] 36% | inhibition [2] 10% | inhibition [3] -1% | outcome [5] | outcome [6] | outcome [7] | outcome [8]
active: growth inhibition [4] 88%

CCN(Cc1ccccc1)C1CCN(Cc2cc(Br)ccc2O)CC1
active: growth inhibition [1] 97% | growth inhibition [4] 97%
inactive: inhibition [2] 6% | inhibition [3] -1% | outcome [5] | outcome [6] | outcome [7] | outcome [8]

C[C@@H](CC1CCCCC1)NCc1cccc(NS(=O)(=O)c2ccc(O)c(-c3ccno3)c2)c1
inactive: growth inhibition [1] 4% | inhibition [2] -2% | inhibition [3] -6% | outcome [5] | outcome [6] | outcome [7] | outcome [8]
active: growth inhibition [4] 88%

Cc1cc(N[C@@H](CC(C)C)C(=O)Nc2ccccc2)nc(NCC2CCCCC2)n1
inactive: inhibition [2] 8% | inhibition [3] 1% | outcome [5] | outcome [6] | outcome [7] | outcome [8]
active: growth inhibition [1] 95% | growth inhibition [4] 101%
